{"source": "paper PMC7819943", "about": "“Rice protein-binding microarrays: a tool to detect cis-acting elements near promoter regions in rice”", "note": "In all, about 68,000 sequences were measured (“fluorescence intensity (a.u.)”: median about 9,100, highest 2% from about 16,000 on). This is one part of a sample in which the highest values are shown more often than they occur."}
{"molecular_target": "OsWRKY34 (Oryza sativa, UniProt Q0JBA9 1-250)", "sequence (Q0JBA9 entry or part of it)": "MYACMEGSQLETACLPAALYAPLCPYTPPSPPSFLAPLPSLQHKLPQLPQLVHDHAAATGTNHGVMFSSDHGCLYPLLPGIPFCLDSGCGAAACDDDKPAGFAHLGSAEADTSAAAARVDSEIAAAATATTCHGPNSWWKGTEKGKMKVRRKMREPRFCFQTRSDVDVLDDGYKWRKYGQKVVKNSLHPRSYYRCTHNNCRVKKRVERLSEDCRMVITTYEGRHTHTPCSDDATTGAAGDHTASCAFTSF", "assay": "protein-binding microarray (RPBM); PBS, 2% BSA, 51.3 ng/ul salmon testes DNA, 50 uM zinc acetate, 200 nM TF, 25 C, 1 h; high values mean tight binding", "details": "protein: recombinant; tags: N-terminal polyhistidine and DsRed monomer fusion (pET32a); label: CyDye5-dUTP incorporated in the synthesized complementary strand; 3' TTTTT single-stranded linker to array surface; dsDNA, one strand shown", "in_short": "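A custom Agilent array was converted to double-stranded form by primer extension with Cy5-dUTP and blocked with 2% BSA. Protein at 200 nM in PBS with 2% BSA, salmon testes DNA and 50 µM zinc acetate was applied for 1 h at 25 °C, followed by washing. The proteins were polyhistidine–DsRed N-terminal fusions of transcription factors, expressed in E. coli BL21-CodonPlus and Ni–NTA-purified. The binding signal is per-feature fluorescence intensity (arbitrary units) from an Axon 4000B scanner.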"}
{"sequence": "ATTTGATCCTCTTTTTTCAACTTTGCTTATTTGACCCTTCCGGAGTCACCTAGTGCAG", "binding signal": "11100 fluorescence intensity (a.u.)"}
{"sequence": "AGCTTCCTCCGTTTTTTTCTTTCTTTCTTTCTTTTTTTTTCGGAGTCACCTAGTGCAG", "binding signal": "11800 fluorescence intensity (a.u.)"}
{"sequence": "GGAGTTCGTGGGGACGTTCATCCTCATCTTCTTCGCGACGCGGAGTCACCTAGTGCAG", "binding signal": "9260 fluorescence intensity (a.u.)"}
{"sequence": "GTGGGGATGGAGGCGTCGTCGGGGTCGTCGTAGAGGTGGGCGGAGTCACCTAGTGCAG", "binding signal": "9240 fluorescence intensity (a.u.)"}
{"sequence": "GTTTTGACTTTGGTCAAAGTCAAACTAATTCAAGTTAGACCGGAGTCACCTAGTGCAG", "binding signal": "17600 fluorescence intensity (a.u.)"}
{"sequence": "CTTCTAAACATAGCTTCCACAATCGTCTCCGGGCCCTTCTCGGAGTCACCTAGTGCAG", "binding signal": "8320 fluorescence intensity (a.u.)"}
{"sequence": "TACGTTTCAGTTGTGCTTGTTCGGACCTTTCGATTTCTTTCGGAGTCACCTAGTGCAG", "binding signal": "13900 fluorescence intensity (a.u.)"}
{"sequence": "TTGCTCACCAGAGCTACTACTACCGGTCTGTCACGCTCACCGGAGTCACCTAGTGCAG", "binding signal": "9180 fluorescence intensity (a.u.)"}
{"sequence": "ATTCGTTTCGTATTTATGCCCGATATTATCCGTGCTTCTACGGAGTCACCTAGTGCAG", "binding signal": "9200 fluorescence intensity (a.u.)"}
{"sequence": "ATTATATGTCATTTGACTTTTCTCTTAGCTAAAGTTCTTTCGGAGTCACCTAGTGCAG", "binding signal": "9800 fluorescence intensity (a.u.)"}
{"sequence": "TATTTTCCGTGTGTACCGTTCCGGTTATCAATACCAGCGCCGGAGTCACCTAGTGCAG", "binding signal": "8380 fluorescence intensity (a.u.)"}
{"sequence": "AATATGTGGGTGATTTGTTGTAATGGAGTATGTGGTGGAGCGGAGTCACCTAGTGCAG", "binding signal": "10000 fluorescence intensity (a.u.)"}
{"sequence": "GTGATGTTCATGCGACAATGTGTTTCTTCCTGGACATATTCGGAGTCACCTAGTGCAG", "binding signal": "8050 fluorescence intensity (a.u.)"}
{"sequence": "ACTTGTTTTACGTTCGGCTAATTAGCTGTTTGACCGTTTCCGGAGTCACCTAGTGCAG", "binding signal": "15300 fluorescence intensity (a.u.)"}
{"sequence": "TTTTCGTGTTCGGGTTTGGGTTTGAGTGCCGCATCTGCAACGGAGTCACCTAGTGCAG", "binding signal": "21500 fluorescence intensity (a.u.)"}
{"sequence": "ATATTTGACGCCGTTGACTTTTTTAAACATATTTAACTGTCGGAGTCACCTAGTGCAG", "binding signal": "14600 fluorescence intensity (a.u.)"}
{"sequence": "ACTTGATGTTCTTTCGTTCTTTCCTGCGAAAACGTCAGGCCGGAGTCACCTAGTGCAG", "binding signal": "25600 fluorescence intensity (a.u.)"}
{"sequence": "CTTTCATATATGTGTGTGCTATGATTTGTTTTCTTCCTCACGGAGTCACCTAGTGCAG", "binding signal": "11900 fluorescence intensity (a.u.)"}
{"sequence": "TTAGCACATGTTTGACCGTTCGTCTTATTCAAAAACTTTTCGGAGTCACCTAGTGCAG", "binding signal": "12600 fluorescence intensity (a.u.)"}
{"sequence": "ATCATTTCGCACATTAACTCTCTCTCTCTCTCTCCATTTTCGGAGTCACCTAGTGCAG", "binding signal": "15200 fluorescence intensity (a.u.)"}
{"sequence": "GGCCGCGGCGGTGCGACGAAGAGCGGCGTCGGACAAGGGCCGGAGTCACCTAGTGCAG", "binding signal": "35900 fluorescence intensity (a.u.)"}
{"sequence": "TCATACATGTGATCACTCACTCACTCTCACACACACTCTCCGGAGTCACCTAGTGCAG", "binding signal": "10100 fluorescence intensity (a.u.)"}
{"sequence": "TTTGGGATAAATCATGAGGGGTTAAAAGTTGTTATATTTTCGGAGTCACCTAGTGCAG", "binding signal": "10100 fluorescence intensity (a.u.)"}
{"sequence": "AACAGCCTGTTTTTGTGTGTTTTTTTCGTAAGTAATTAGTCGGAGTCACCTAGTGCAG", "binding signal": "8760 fluorescence intensity (a.u.)"}
{"sequence": "ATTAATTCTGTTTTTTTCAAGTCTCTCTCGCTCTCGCTCCCGGAGTCACCTAGTGCAG", "binding signal": "8820 fluorescence intensity (a.u.)"}
{"sequence": "CAGTATCTTACTTCTCAGCTGCTCAATCATCAGCTGCCACCGGAGTCACCTAGTGCAG", "binding signal": "9310 fluorescence intensity (a.u.)"}
{"sequence": "CCTCTACGCGCGGCCAACGCCGCCGCCGCCGCCGCCGCTCCGGAGTCACCTAGTGCAG", "binding signal": "8370 fluorescence intensity (a.u.)"}
{"sequence": "CCGTTTTTTAATAGATAACGCTGTTGACTTTTTCTTATATCGGAGTCACCTAGTGCAG", "binding signal": "11200 fluorescence intensity (a.u.)"}
{"sequence": "TCTTACTCTCTCCATCCCAAAATGTTTGACGCCGTTGACTCGGAGTCACCTAGTGCAG", "binding signal": "13400 fluorescence intensity (a.u.)"}
{"sequence": "GGTTTCCTCATATGCCCTTGAAAATTTGCTATTCCTCTGTCGGAGTCACCTAGTGCAG", "binding signal": "22700 fluorescence intensity (a.u.)"}
{"sequence": "GGGTTCTTGGCTACTGGGGCTGTCTCTCTATCTTTCTTGACGGAGTCACCTAGTGCAG", "binding signal": "21600 fluorescence intensity (a.u.)"}
{"sequence": "TCTGTGTTGGCGAGAGTTGGTGTCTGGAATTGGGCTTGGTCGGAGTCACCTAGTGCAG", "binding signal": "9200 fluorescence intensity (a.u.)"}
{"sequence": "GAGTTCGGCCTTTCCGGTTTCCGGTTGTGTTGTGAGGAGTCGGAGTCACCTAGTGCAG", "binding signal": "10600 fluorescence intensity (a.u.)"}
{"sequence": "GGTGGGTTTCGTGGTACGGCTCGCTCTCGTGGTGGGGAATCGGAGTCACCTAGTGCAG", "binding signal": "19700 fluorescence intensity (a.u.)"}
{"sequence": "TGCTTGCTTGCTTGGTTTGATTGGTGGAGGTGGGAGGAGTCGGAGTCACCTAGTGCAG", "binding signal": "8520 fluorescence intensity (a.u.)"}
{"sequence": "TTTTTTTAAAATTTGCATGTTTTTTGGTCGTGTAAAATTTCGGAGTCACCTAGTGCAG", "binding signal": "8290 fluorescence intensity (a.u.)"}
{"sequence": "TTCCTAAATATTTACGACGTTGACTTTTTTAAAAATGTTTCGGAGTCACCTAGTGCAG", "binding signal": "20100 fluorescence intensity (a.u.)"}
{"sequence": "CCGGGTCACACATCCCCTCATACTCGGGCCTTGTTTAGTTCGGAGTCACCTAGTGCAG", "binding signal": "8740 fluorescence intensity (a.u.)"}
{"sequence": "TACTCCCTCTGTTTTTTAATAGATGACGCCGTTGACTTTTCGGAGTCACCTAGTGCAG", "binding signal": "17100 fluorescence intensity (a.u.)"}
{"sequence": "AGGACGATGGGCGCGATGGGATTTGTTCTTGACTGTTTTACGGAGTCACCTAGTGCAG", "binding signal": "12000 fluorescence intensity (a.u.)"}
{"sequence": "TGGAGGAGGGGAGGCCGGGGATTGTTTTTATAGGGGAGGGCGGAGTCACCTAGTGCAG", "binding signal": "30500 fluorescence intensity (a.u.)"}
{"sequence": "AGTTGGGCAGCAGTGGGTTGTGATATACTATGTGAATTATCGGAGTCACCTAGTGCAG", "binding signal": "9100 fluorescence intensity (a.u.)"}
{"sequence": "TCACGGCCCCGCCGACCTCACGTCACCTTTTGTTGCGAGTCGGAGTCACCTAGTGCAG", "binding signal": "8110 fluorescence intensity (a.u.)"}
{"sequence": "CGTTGGATAATCTCTAGTACATGTATATACATTTGGCTCTCGGAGTCACCTAGTGCAG", "binding signal": "8220 fluorescence intensity (a.u.)"}
{"sequence": "CTGAAGATTGGATCTAAACTTTGTATCTAAACACAGCCATCGGAGTCACCTAGTGCAG", "binding signal": "64300 fluorescence intensity (a.u.)"}
{"sequence": "AACGTTTGATTTTTCATTTCTCTTATTACTGACTTATTTACGGAGTCACCTAGTGCAG", "binding signal": "9850 fluorescence intensity (a.u.)"}
{"sequence": "CGTTGACTTTTTTAAATATGTTTGACCGTTTATGTTATTTCGGAGTCACCTAGTGCAG", "binding signal": "44100 fluorescence intensity (a.u.)"}
{"sequence": "CATGGGCTAATGTCCTTTTTTTATATATTTTTTTTGCCCTCGGAGTCACCTAGTGCAG", "binding signal": "8990 fluorescence intensity (a.u.)"}
